Most compounds without a hit are left out; they make up all but 12% or so of the library.
USP28 inh – inhibitors of human USP28 deubiquitinase | Ubiquitin carboxyl-terminal hydrolase 28 (Homo sapiens), Q96RU2 | purified USP28, Ub-rhodamine cleavage fluorescence, 30 min | inhibition, % at 25 µM | 47,000 tested, 3% active
OTUD3 inh – inhibitors of human OTUD3 deubiquitinase. OTU domain-containing protein 3 (Homo sapiens), Q5T2D3. purified OTUD3, Ub-rhodamine fluorescence, 2 h. inhibition, % at 25 µM. 47,000 tested, 0.7% active. AID 1645858, 2021
Target sequence (Q5T2D3 whole entry, looked up, the tested form may be a part): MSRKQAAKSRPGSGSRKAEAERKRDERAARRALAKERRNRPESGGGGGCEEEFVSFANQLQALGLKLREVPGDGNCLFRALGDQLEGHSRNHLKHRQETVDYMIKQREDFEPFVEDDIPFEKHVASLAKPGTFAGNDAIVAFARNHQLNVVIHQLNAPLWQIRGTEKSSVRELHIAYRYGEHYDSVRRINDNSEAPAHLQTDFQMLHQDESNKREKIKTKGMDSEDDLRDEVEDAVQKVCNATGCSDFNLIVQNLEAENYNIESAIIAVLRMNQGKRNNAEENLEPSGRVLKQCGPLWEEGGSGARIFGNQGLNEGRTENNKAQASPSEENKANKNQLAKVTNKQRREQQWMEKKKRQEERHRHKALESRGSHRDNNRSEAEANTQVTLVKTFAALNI
USP17 inh – inhibitors of human USP17 deubiquitinase. 47,000 tested, 6.5% active. inhibition, % at 50 µM. AID 1645855, 2021. purified USP17, Ub-rhodamine cleavage fluorescence, 3 h
USP30 block – inhibitors of human USP30 deubiquitinase; purified USP30, Ub-rhodamine cleavage fluorescence; inhibition, % at 25 µM; AID 1645860, 2021; 47,000 tested, 5.3% active; Ubiquitin carboxyl-terminal hydrolase 30 (Homo sapiens), Q70CQ3
A number is an active result. Cut-off read from the data, not from the text of the source: active = inhibition above about 30%; inactive = the rest.

For Cc1ccc(NC(=O)Cn2cc(C(=O)N3CCCC3)c(=O)c3ccc(C)nc32)c(C)c1 the results were USP28 inh inactive, OTUD3 inh inactive, USP17 inh inactive and USP30 block inactive.
For Cc1ccc(C(=O)Nc2c(C(=O)N3CCN(c4ccccc4)CC3)[nH]c3ccccc23)cc1 the results were USP28 inh inactive, OTUD3 inh 46, USP17 inh 34 and USP30 block inactive.
`Cc1ccc(CSc2nnc(CNC(=O)c3ccc(F)cc3)n2-c2ccccc2)cc1` gave USP28 inh inactive, OTUD3 inh inactive, USP17 inh inactive and USP30 block inactive.
For O=C(Nc1ccccc1)N1CCCN(c2c(Cl)cncc2Cl)CC1 the results were USP28 inh inactive, OTUD3 inh inactive, USP17 inh inactive and USP30 block 32.0.
`Cn1cc(-c2csc(N)n2)c2ccccc21` gave USP28 inh inactive, OTUD3 inh inactive, USP17 inh inactive and USP30 block inactive.
`O=C(c1cc2c(s1)CN(C1CCCC1)C2)N1CCCN(c2ncccn2)CC1` gave USP28 inh inactive, OTUD3 inh inactive, USP17 inh inactive and USP30 block inactive.
For O=C(CSc1ccc(-c2ccncc2)nn1)Nc1ccc(Cl)cc1 the results were USP28 inh inactive, OTUD3 inh inactive, USP17 inh 32 and USP30 block inactive.
O=C(C1CCN(c2nccnc2Sc2ccccc2)CC1)N1CCC2(CC1)OCCO2 was read as USP28 inh inactive, OTUD3 inh inactive, USP17 inh inactive and USP30 block inactive.
CC(=O)Nc1ccc(S(=O)(=O)N2CCC(CC(=O)NCc3ccc(F)cc3)CC2)cc1 was read as USP28 inh inactive, OTUD3 inh inactive, USP17 inh inactive and USP30 block inactive.
Screening COc1ccc(C(=O)Nc2ccc(S(=O)(=O)N3CCCCC3)cc2)cc1 returned USP28 inh 66, OTUD3 inh inactive, USP17 inh inactive and USP30 block inactive.
Screening CCCc1cc(=O)n2[nH]c(-c3ccc(C)cc3)cc2n1 returned USP28 inh inactive, OTUD3 inh inactive, USP17 inh 43.1 and USP30 block inactive.
COc1ccc(CNS(=O)(=O)c2cc(-c3csc(C)n3)ccc2C)cc1 was read as USP28 inh inactive, OTUD3 inh inactive, USP17 inh inactive and USP30 block inactive.
Screening Clc1ccc(-c2cnc(N3CCOCC3)nc2)cc1 returned USP28 inh inactive, OTUD3 inh inactive, USP17 inh inactive and USP30 block 44.
Screening Cc1ccc2c(c1)-c1onc(C(=O)NCCc3c[nH]c4ccccc34)c1CO2 returned USP28 inh inactive, OTUD3 inh inactive, USP17 inh 33 and USP30 block inactive.
`Cc1cc(C)c(NS(=O)(=O)c2c[nH]c(=O)[nH]c2=O)c(C)c1` gave USP28 inh inactive, OTUD3 inh inactive, USP17 inh inactive and USP30 block inactive.
O=S(=O)(c1ccccc1)c1cnc(-c2ccccc2)nc1Oc1ccc(F)cc1F was read as USP28 inh inactive, OTUD3 inh inactive, USP17 inh inactive and USP30 block 36.2.
COc1ccc(-c2noc([C@@H]3C[C@H](NC(=O)Nc4ccc(C)cc4)CN3C)n2)cc1 was read as USP28 inh inactive, OTUD3 inh inactive, USP17 inh inactive and USP30 block 42.
`Cc1cc(NC(=O)CN2CCCN(S(=O)(=O)c3ccc(F)cc3)CC2)ccc1Br` gave USP28 inh inactive, OTUD3 inh inactive, USP17 inh 35 and USP30 block 38.
`COc1ccc(NC(=O)c2cc3c(C(F)(F)F)nn(C)c3s2)cc1` gave USP28 inh inactive, OTUD3 inh inactive, USP17 inh 48 and USP30 block inactive.
Nc1c(-c2nc3ccccc3[nH]2)c2nc3ccccc3nc2n1Cc1ccccc1 was read as USP28 inh inactive, OTUD3 inh inactive, USP17 inh inactive and USP30 block inactive.
`O=C(Cc1ccc(Cl)cc1)Nc1nc(-c2ccc(F)cc2)ns1` gave USP28 inh inactive, OTUD3 inh inactive, USP17 inh inactive and USP30 block inactive.
`Cc1oc2c(c1C(=O)Nc1cccnc1)C1=NC(C)(C)CN1C=N2` gave USP28 inh inactive, OTUD3 inh inactive, USP17 inh inactive and USP30 block inactive.
Screening COc1cccc(CNS(=O)(=O)c2ccc3c(c2)CCCN3C(=O)C2CCC2)c1 returned USP28 inh 30, OTUD3 inh inactive, USP17 inh inactive and USP30 block inactive.
For O=C(NC(Cc1ccccc1)c1nc2ccccc2[nH]1)C1CC1 (centres undefined) the results were USP28 inh inactive, OTUD3 inh inactive, USP17 inh 53.8 and USP30 block inactive.
Screening CC(/C=C/C=C(\C)C(O)C(C)C(=O)OC1CC(C)C=C2C=CC(C)(O)C(C)(C(=O)CCO)C21)=C\C=C\C(=O)O (centres undefined) returned USP28 inh inactive, OTUD3 inh inactive, USP17 inh inactive and USP30 block inactive.
CC(NC(=O)c1cc(C2CC2)nn1-c1ccccc1)c1ccc(F)cc1F (centres undefined) was read as USP28 inh inactive, OTUD3 inh inactive, USP17 inh inactive and USP30 block inactive.
`COc1ccc(S(=O)(=O)c2c[nH]c3ccc(C)cc3c2=O)cc1Cl` gave USP28 inh inactive, OTUD3 inh inactive, USP17 inh 37 and USP30 block inactive.
Cc1nn(-c2ccccc2)c(C)c1S(=O)(=O)Nc1cccnc1 was read as USP28 inh inactive, OTUD3 inh inactive, USP17 inh inactive and USP30 block inactive.
Screening Cc1cccnc1Nc1nccc(C2CCCN(S(C)(=O)=O)C2)n1 (centres undefined) returned USP28 inh inactive, OTUD3 inh inactive, USP17 inh inactive and USP30 block inactive.
CC(=O)N1CC(C)Oc2ccc(S(=O)(=O)Nc3ccccc3Cl)cc21 (centres undefined) was read as USP28 inh inactive, OTUD3 inh inactive, USP17 inh inactive and USP30 block inactive.
CC(C)CC(NC(=O)c1ccccn1)c1nc2ccccc2[nH]1 (centres undefined) was read as USP28 inh inactive, OTUD3 inh inactive, USP17 inh inactive and USP30 block inactive.
Cc1cc(N2CCCCC2)nc2ccc(NC(=O)c3ccncc3)cc12 was read as USP28 inh 38, OTUD3 inh inactive, USP17 inh inactive and USP30 block inactive.
For Cc1cc(C(=O)N2CCOC3(CC=CCN(CCc4ccccc4)C3=O)C2)n2nccc2n1 (centres undefined) the results were USP28 inh inactive, OTUD3 inh 76, USP17 inh inactive and USP30 block inactive.
Screening O=C(CSc1nc2ccccc2n1S(=O)(=O)c1ccc(Br)cc1)Nc1ccc([N+](=O)[O-])cc1Cl returned USP28 inh 54, OTUD3 inh inactive, USP17 inh inactive and USP30 block inactive.
`COc1ccc(C(=O)Nc2cccc(N3CCCC3=O)c2)cc1OC` gave OTUD3 inh inactive and USP17 inh inactive.
`Cc1cc(=O)oc2cc(OC(=O)C3CCN(C(=O)c4ccc(Cl)cc4)CC3)ccc12` gave USP28 inh inactive, OTUD3 inh inactive, USP17 inh inactive and USP30 block 50.
For Cc1cc(=O)oc2cc(NC(=O)c3ccccc3C(=O)O)ccc12 the results were OTUD3 inh inactive and USP17 inh inactive.

Screening results deposited in PubChem by Buhrlage Lab, Dana-Farber Cancer Institute and Novartis Institutes for BioMedical Research (Cambridge, Mass).
